Bioassay records (PubChem BioAssay)
D1 antagonist = antagonists of human D1 dopamine receptor; 360,000 tested, 3.2% active; activity change, negative = inhibition, % at 10 µM; P21728; HEK293 TREx D1 cells, calcium flux, dopamine EC80; hits give low values; in the data active = activity change below about -30%; also: % is scaled to controls: 0 for no effect and ±100 for the full control effect
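Tetracycline-induced HEK293 Trex D1 cells, force-coupled to calcium, dye-loaded; compounds added and read 180 s, then EC80 dopamine added and calcium flux tracked kinetically another 180 s.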
D3 antag = D3 dopamine receptor (human) antagonism; P35462; D3R cells, DiscoveRx beta-arrestin luminescence, antagonist mode; hits give low values; max response, negative = inhibition, %; 360,000 tested, 2.5% active; in the data active = max response below about -50%; inconclusive = no clear call, values can overlap the other calls; also: % is scaled to controls: 0 for no effect and ±100 for the full control effect
Target sequence (P35462 whole entry, looked up): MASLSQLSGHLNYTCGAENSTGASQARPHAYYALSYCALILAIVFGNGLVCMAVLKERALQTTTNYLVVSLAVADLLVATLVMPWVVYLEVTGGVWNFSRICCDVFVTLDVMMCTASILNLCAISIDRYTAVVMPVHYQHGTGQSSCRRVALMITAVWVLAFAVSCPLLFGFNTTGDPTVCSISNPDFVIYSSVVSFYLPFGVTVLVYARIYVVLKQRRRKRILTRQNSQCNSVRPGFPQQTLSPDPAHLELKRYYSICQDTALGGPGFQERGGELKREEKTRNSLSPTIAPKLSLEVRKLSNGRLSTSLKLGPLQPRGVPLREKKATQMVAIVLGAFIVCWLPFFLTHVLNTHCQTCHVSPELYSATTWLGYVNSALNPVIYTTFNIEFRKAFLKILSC
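Cells plated overnight at 1500 cells/well, then exposed to library compounds with dopamine controls for 90 minutes at 37 degrees C. DiscoveRx reagent added for 30–60 minutes at room temperature; luminescence read, quantitative HTS format.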
D1 agonist = human D1 receptor agonism. AID 504660. 360,000 tested, 1% active. activation, % at 2 µM. HEK293 T-REx D1 cells, calcium flux, agonist mode. P21728; in the data active = activation above about 30%; also: 0% is about no effect
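Inducible HEK293 T-REx D1 cells, force-coupled to calcium signalling, were plated at 4000 cells/well with tetracycline and held overnight at 30 C. After no-wash calcium dye loading, compound-evoked calcium rise over 180 s flagged agonists.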
D3 ag = agonists of human D3 dopamine receptor; P35462; AID 652048; D3R DiscoveRx beta-arrestin cells, luminescence, 90 min; max activation, %; 410,000 tested, 0.58% active; in the data active = max activation above about 30%; also: 0% is about no effect
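Agonist mode: compounds and dopamine controls were applied to plated cells for 90 min at 37 degrees C after an overnight attachment at 1500 cells/well. Luminescent read-out followed 30 - 60 minutes at room temperature with DiscoveRx detection reagent.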
D1 potentiator = enhances dopamine response at the human D1 receptor; HEK293 TREx D1 cells, calcium flux, dopamine EC20 potentiation; potentiation, % at 10 µM; 360,000 tested, 0.036% active; AID 504651; in the data active = potentiation above about 30%; also: 0% is about no effect
* marks the source's active call; other numbers are inactive results; ? = inconclusive; · = no result shown; ! = not active in a repeat. An excerpt weighted towards active compounds, which were near 6% of everything screened.

SMILES	D1 antagonist	D3 antag	D1 agonist	D3 ag	D1 potentiator
COc1ccccc1C1=Nn2c(nc3sc(C(=O)Nc4ccccc4Cl)c(C)c3c2=O)SC1	-4	·	2	3	-2
Cc1cc(=O)c(C(=O)O)cn1Nc1ccc(F)cc1	3	?	2	-10	-5
C=CCn1c(SCc2c(C)noc2C)nc2sc(C)c(C)c2c1=O	-15	-16	6	35*	-17
O=C(NC(=S)Nc1ccc(CN2CCOCC2)cc1)c1cc2ccccc2o1	12	35	5	2	-7
COc1ccc(S(=O)(=O)NCC2CCCN(Cc3ccccc3C)C2)cc1 (centres undefined)	-30*	-14	3	-19	-4
CCC(C)(C)n1nnnc1C(c1cccc(C#N)c1)N1CCN(c2cc(C)ccc2C)CC1 (centres undefined)	5	-60*	3	-8	0
C[C@H](CO)N1C[C@H](C)[C@H](CN(C)Cc2ccccc2)Oc2c(NC(=O)Nc3ccc(F)cc3)cccc2C1=O	·	?	·	-6	·
O=C(O)c1c(Cl)cccc1Nc1ccccc1	·	-19	·	-1	·
CCCCC(CC)C(=O)Nc1ncc([N+](=O)[O-])s1 (centres undefined)	-6	8	1	3	7
O=C(COc1ccc(/C=N/NC(=O)c2ccncc2)cc1)Nc1ccccc1	-5	-4	1	-8	-2
Cc1[nH]nc(N2CCCCCC2)c1[N+](=O)[O-]	-41*	-23	1	0	-9
COc1ccc(CCNC(=O)c2nc(SCc3ccccc3F)ncc2Cl)cc1OC	-3	·	33*	-12	3
COc1ccc(Cl)cc1NC(=O)CN(C)C(=O)c1cc2c(s1)CCCC2	-38*	-8	6	-15	-5
COc1ccc(NC(=O)c2nnn(Cc3nc(-c4cc(OC)c(OC)c(OC)c4)oc3C)c2C)cc1	4	·	-2	-3	4
Oc1ccc(/C=N/n2c(-c3ccco3)csc2=Nc2cccnc2)c(O)c1	-1	43	0	18	2
O=C(Nc1ccc(S(=O)(=O)NCc2ccccc2)cc1)c1ccccc1[N+](=O)[O-]	-72*	-2	16	0	-7
CCOc1ccc(S(=O)(=O)N(CC(=O)NCCSc2ccc(C)cc2)c2ccccc2)cc1	4	·	9	-2	-1
CC1Cc2ccccc2N1CC(=O)Nc1cc(S(=O)(=O)N2CCOCC2)ccc1Cl (centres undefined)	·	1	·	0	·
O=C(Cn1nnc(-c2ccc(Cl)cc2)n1)NC1CC2CCC1C2 (centres undefined)	-34*	3	2	0	-6
O=C(Cn1c2[n+](c3ccc(C(F)(F)F)cc31)CCCCC2)c1ccc2c(c1)OCCO2	-13	?	1	-3	3
CC(C)OCC(O)CN1CCN(CCN2C(=O)c3cccc4cccc(c34)C2=O)CC1 (centres undefined)	15	5	-1	-6	-4
CCOC(=O)C1=C(O)/C(=C/c2ccccn2)SC1=Nc1ccc(Cl)cc1	-33*	-6	2	0	-7
CN1CCN(c2ccc(Cl)cc2NC(=O)CN2C(=O)NC(C)(c3ccccc3)C2=O)CC1 (centres undefined)	-10	6	-1	-18	-3
CC1(c2ccc(OC(F)F)cc2)NC(=O)N(CC(=O)Nc2ccc3c(c2)OCO3)C1=O (centres undefined)	-60*	12	66*	-9	-9
Cc1ccc2[nH]c3c(c2c1)CNCC3	1	-58*	4	-22	-9
SMILES	D1 antagonist	D3 antag	D1 agonist	D3 ag	D1 potentiator
CN1C/C(=C\c2ccc(N3CCOCC3)cc2)C(=O)/C(=C/c2ccc(N3CCOCC3)cc2)C1	8	-12	46*	-7	-4
CN(C)C(=O)Nc1ccccc1CC[N+](=O)[O-]	1	-9	3	-7	-1
COc1ccc(NC(=O)c2cc(C3CCCCN3C(=O)c3cc(C(C)(C)C)nn3C)on2)c(C)c1 (centres undefined)	·	1	·	7	·
O=C(CCNS(=O)(=O)c1ccc(Br)cc1)NC1CCC(O)CC1 (centres undefined)	-31*	8	2	1	-4
COc1cccc(OC)c1OCC(C)CNCC1CCCO1 (centres undefined)	20	-67*	-1	-18	-3
COC(=O)c1ccccc1NC(=O)Cn1c(=O)nc(-c2ccccc2)c2cc(Cl)ccc21	-19	·	0	2	0
O=C1N/C(=N/N=C/c2ccccc2O)SC1Cc1ccc(F)cc1 (centres undefined)	1	-56*	2	-17	-4
Cc1nc2ccccn2c1C(=O)/C=C/c1ccc(F)cc1	-7	-23	5	-4	-3
COc1ccc(CNC(=O)c2ccc(C(C)C)cc2)cc1	-47*	10	3	-2	-4
Cc1cc2oc(=O)cc(CN(C)Cc3ccccc3Cl)c2cc1C	0	-18	2	-10	-6
Cc1ccc(/C=C2\Oc3c(ccc(O)c3CN3CCN(CCO)CC3)C2=O)cc1	-11	-14	32*	-5	0
COc1ccc(Cn2c(O)c(C=Nc3ccc(O)cc3)c3ccccc3c2=O)cc1	-2	-78*	9	-22	7
CC(=O)Oc1ccc(C(=O)Nc2cccnc2)cc1	15	-19	7	-8	2
CCOC(=O)c1scc(-c2ccc(C)cc2)c1S(=O)(=O)Nc1ccc(OC)c(Cl)c1	-3	·	10	-1	-6
O=C1/C(=C/c2ccco2)Oc2c1ccc(O)c2CN1CCCCC1	-13	5	12	-5	-8
C=CCc1ccccc1OCC(O)CN1CCN(Cc2ccc3c(c2)OCO3)CC1 (centres undefined)	-71*	-89*!	14	-7	-10
Cc1ccc(-n2c(SCC(=O)OC(C)C)nnc2-c2ccncc2)cc1	8	?	38*	1	4
COc1cc2cncc(Cc3ccc(Cl)cc3)c2cc1OC	-45*	-10	5	3	0
CC(=O)c1cc(-c2ccccc2)n(CCC(=O)NCCc2ccccc2)c1C	-4	·	5	1	-5
CC1CCCC(C)N1CC(O)COC1CCC(C(C)(C)C)CC1 (centres undefined)	25	-12	31*	1	-8
COc1ccccc1N1CCN(CC(=O)c2ccc(F)cc2)CC1	-8	-14	1	-21	1
CCOc1cc(C2NC(=O)NC(C)=C2C(=O)OCC2CCCCC2)ccc1O (centres undefined)	15	1	5	1	5
Cc1oc(-c2cccc(Cl)c2)nc1CN1CCCC(C(=O)NCc2ccco2)C1 (centres undefined)	-41*	-19	6	-14	-4
COCCNC(=O)C1CCCN(C(=O)c2cncc(Br)c2)CC1 (centres undefined)	·	-77*	·	-18	·
O=C(NCCc1ccccc1Cl)c1sc2ncccc2c1-n1cccc1	-8	·	13	7	-4
CC/C(=C(\c1ccc(O)cc1)c1ccc(OCCN(C)C)cc1)c1ccccc1	9	-7	15	-50	-2
CCOC(=O)c1cccc(NC(=O)c2cc3sccc3n2C)c1	-32*	39	2	6	-7
O=C(NCCN1CCCCC1)c1cc2ccccc2[nH]1	14	-72*	1	-15	-5
COc1ccc(NS(=O)(=O)c2cc(N)ccc2N2CCCC2)cc1	·	-27	·	-1	·
COc1cccc(C(=O)N2CCN(Cc3ccc4c(c3)OCO4)CC2)c1OC	-22	-67*	0	-3	-3
